In PubChem BioAssay (Tox21):
Several values for one entry are separate records, joined by “and”; a condition that tells them apart may be missing. Equal entries are not always repeated. Values without a mark were called inactive. Records with an inconclusive call do not appear. Where a call stands in place of a potency, no number is given. Activity calls are given as the source filed them. Unless noted, calls follow the shape of the dose curve; as a rule, active = well fitted curve in the direction sought with a large enough effect in the repeat runs; inconclusive = weak or mixed curves; inactive = no such curve, though single readings can be large; an effect the other way counts as inactive or inconclusive.

Experiments:
[1] = target: Estrogen receptor beta (Homo sapiens) (UniProt Q92731); experiment: qHTS assay to identify small molecule agonists of the estrogen receptor beta (ER-beta) signaling pathway (AID 1259377; active = well fitted activation curve with a large enough effect in the signal ratio in the repeat runs, not every such curve was filed as active; the % refers to the signal ratio)
Estrogen receptor beta (Homo sapiens), sequence (Q92731 whole entry, looked up): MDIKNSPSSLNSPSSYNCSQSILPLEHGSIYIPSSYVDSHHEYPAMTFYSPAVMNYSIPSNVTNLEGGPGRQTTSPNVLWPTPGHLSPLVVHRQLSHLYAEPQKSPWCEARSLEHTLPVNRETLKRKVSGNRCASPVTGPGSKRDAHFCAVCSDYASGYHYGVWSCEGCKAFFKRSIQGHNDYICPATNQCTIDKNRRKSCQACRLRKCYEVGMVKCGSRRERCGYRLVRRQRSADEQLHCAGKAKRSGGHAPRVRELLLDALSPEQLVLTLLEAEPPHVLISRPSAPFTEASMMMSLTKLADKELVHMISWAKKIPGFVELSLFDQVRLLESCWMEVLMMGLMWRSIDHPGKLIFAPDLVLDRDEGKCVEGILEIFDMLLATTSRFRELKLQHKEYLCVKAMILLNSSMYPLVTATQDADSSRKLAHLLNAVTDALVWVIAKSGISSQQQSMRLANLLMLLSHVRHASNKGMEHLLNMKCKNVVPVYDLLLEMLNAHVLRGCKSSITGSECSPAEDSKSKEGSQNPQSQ
How it was run: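 Reporter cells (HEK293T, ER-beta-UAS-bla) receive compounds or DMSO after a 6 hr pre-incubation. They then incubate 16 hr at 37C/5% CO2, and fluorescence from LiveBLAzer B/G substrate is measured after 2 hours at room temperature.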

[2] = target: Estrogen receptor beta (Homo sapiens) (UniProt Q92731); experiment: qHTS assay to identify small molecule antagonists of the estrogen receptor beta (ER-beta) signaling pathway (AID 1259378; active = well fitted inhibition curve with a large enough effect in the signal ratio in the repeat runs, not every such curve was filed as active; the % refers to the signal ratio)
How it was run: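 ER-beta-UAS-bla HEK293T (GripTite) cells in 2% charcoal-stripped FBS medium were preincubated 6 hr at 37C, dosed with compound, then stimulated with 1 nM E2 (final) for 16 hr; beta-lactamase reporter read by B/G FRET fluorescence after 2 hr substrate loading.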

[3] = qHTS assay to identify small molecule agonists of the androgen receptor (AR) signaling pathway in the presence of an antagonist - cell viability counter screen (AID 1259379);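 also: MDA-kb2 human breast cancer cells carrying an MMTV luciferase reporter; series mostly up to about 92 µM; nearly all actives have a fitted effect of over 25% in size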
How it was run: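 A CellTiter-Fluor read-out measured viability of MDA-kb2 reporter cells (MMTV promoter with AR and GR response elements). Treatment: nilutamide 3.0uM final with compounds at 15 concentrations, 16 hr, 37C, 0% CO2.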

[4] = qHTS assay to identify small molecule antagonists of the estrogen receptor beta (ER-beta) signaling pathway - cell viability counter screen (AID 1259382); also: nearly all actives have a fitted effect of over 55% in size; also: potency is read from the fitted curve at half-maximal effect; as to activity change, negative = cytotoxicity: series mostly up to about 92 µM
How it was run: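 Agonist-stimulated (1nM E2) ER-beta-UAS-bla HEK293T cells are incubated with library compounds for 16 hr at 37C. Cell viability is then assessed in the reporter-assay wells by adding CellTiter-Glo and reading luminescence after 30 min.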

[5] = target: Estrogen receptor (Homo sapiens) (UniProt P03372); experiment: qHTS assay to identify small molecule agonists of the estrogen receptor alpha (ER-alpha) signaling pathway in the presence of an antagonist (AID 1259383; calls by dose curve; also: top concentration of the series differs between compounds; nearly all actives have a fitted effect of over 15% in size)
Estrogen receptor (Homo sapiens), sequence (P03372 whole entry, looked up): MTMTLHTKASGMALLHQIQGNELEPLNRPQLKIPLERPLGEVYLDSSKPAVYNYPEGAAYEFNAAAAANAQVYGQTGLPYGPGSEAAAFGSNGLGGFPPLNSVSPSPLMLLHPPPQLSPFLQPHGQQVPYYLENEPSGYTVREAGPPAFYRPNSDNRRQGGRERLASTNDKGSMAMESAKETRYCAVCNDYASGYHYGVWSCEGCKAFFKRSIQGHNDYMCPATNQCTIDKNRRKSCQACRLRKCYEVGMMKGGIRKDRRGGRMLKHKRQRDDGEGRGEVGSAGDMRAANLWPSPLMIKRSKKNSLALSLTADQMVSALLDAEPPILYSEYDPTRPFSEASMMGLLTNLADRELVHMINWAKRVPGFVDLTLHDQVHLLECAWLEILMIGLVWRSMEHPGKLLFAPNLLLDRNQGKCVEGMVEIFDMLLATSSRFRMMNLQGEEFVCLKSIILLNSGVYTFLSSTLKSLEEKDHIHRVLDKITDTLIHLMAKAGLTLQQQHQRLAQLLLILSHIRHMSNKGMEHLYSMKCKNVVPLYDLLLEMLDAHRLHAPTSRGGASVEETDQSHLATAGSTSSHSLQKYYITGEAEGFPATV
How it was run: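 Using VM7Luc4E2 cells seeded 24hr before treatment, antagonist ICI-182,780 (10.0nM final) was added, followed by compounds at 15 concentrations. Plates incubated 22hr; ONE-Glo luminescence quantified reporter activity.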

[6] = qHTS assay to identify small molecule agonists or antagonists of the thyroid stimulating hormone receptor (TSHR) signaling pathway - wild type cell line counter screen (AID 1259384; calls by dose curve)
How it was run: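 Wild-type HEK293 cells were plated 18 h at 37 C/5% CO2, pin-dosed with compound plus Ro20-1724 medium, held 30 min at room temperature, then given cAMP-d2 and anti-cAMP-cryptate; fluorescence was read after 1 h. Fifteen concentrations, triplicate.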

[7] = qHTS assay to identify small molecule agonists of the estrogen receptor alpha (ER-alpha) signaling pathway in the presence of an antagonist - cell viability counter screen (AID 1259386);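 also: series mostly up to about 92 µM; cells exposed to compounds for 22 h at 37 °C before the viability read; nearly all actives have a fitted effect of over 30% in size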
How it was run: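 ICI-182,780 at 10.0nM final accompanies the compound titration (15 concentrations, 22hr, 37C) on VM7Luc4E2 cells. The CellTiter-Fluor fluorescence readout runs in the same wells as the luciferase assay.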

[8] = target: Progesterone receptor (Homo sapiens) (UniProt P06401); experiment: qHTS assay to identify small molecule agonists of the progesterone receptor (PR) signaling pathway (AID 1346784; calls by dose curve; also: nearly all actives have a fitted effect of over 30% in size; also: potency is read from the fitted curve at half-maximal effect)
Progesterone receptor (Homo sapiens), sequence (P06401 whole entry, looked up): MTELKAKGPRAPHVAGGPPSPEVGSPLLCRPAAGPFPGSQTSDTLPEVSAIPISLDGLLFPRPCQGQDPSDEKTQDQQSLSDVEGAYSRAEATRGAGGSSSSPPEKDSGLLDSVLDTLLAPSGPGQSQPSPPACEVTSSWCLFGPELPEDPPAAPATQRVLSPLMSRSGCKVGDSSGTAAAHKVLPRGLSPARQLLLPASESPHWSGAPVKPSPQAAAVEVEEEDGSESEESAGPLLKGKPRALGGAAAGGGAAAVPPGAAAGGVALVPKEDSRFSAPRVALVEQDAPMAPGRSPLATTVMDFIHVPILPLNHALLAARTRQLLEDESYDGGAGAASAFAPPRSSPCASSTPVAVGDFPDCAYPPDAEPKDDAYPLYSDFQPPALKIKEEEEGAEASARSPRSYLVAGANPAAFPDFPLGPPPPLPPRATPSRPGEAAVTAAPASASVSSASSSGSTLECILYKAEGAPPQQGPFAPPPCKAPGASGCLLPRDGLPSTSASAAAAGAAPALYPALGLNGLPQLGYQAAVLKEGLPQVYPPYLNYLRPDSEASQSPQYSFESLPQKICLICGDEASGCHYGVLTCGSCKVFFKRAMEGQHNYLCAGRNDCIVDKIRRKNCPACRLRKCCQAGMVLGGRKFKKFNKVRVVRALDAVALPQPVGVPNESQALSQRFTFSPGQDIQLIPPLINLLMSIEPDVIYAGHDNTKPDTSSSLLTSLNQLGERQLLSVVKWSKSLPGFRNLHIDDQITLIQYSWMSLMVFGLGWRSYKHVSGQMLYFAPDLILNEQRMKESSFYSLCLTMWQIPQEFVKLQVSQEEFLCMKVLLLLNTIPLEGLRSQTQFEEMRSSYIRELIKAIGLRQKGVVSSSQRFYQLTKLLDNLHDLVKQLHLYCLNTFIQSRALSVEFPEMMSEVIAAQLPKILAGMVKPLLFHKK
How it was run: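 Reporter assay, GripTite PR-UAS-bla HEK 293T cells: 16 hr exposure to DMSO-dissolved compounds at 37C, 5% CO2, in steroid-depleted (2% charcoal-stripped FBS) medium; beta-lactamase measured by FRET fluorescence.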

[9] = target: Progesterone receptor (Homo sapiens) (UniProt P06401); experiment: qHTS assay to identify small molecule antagonists of the progesterone receptor (PR) signaling pathway (AID 1346795; active = well fitted inhibition curve with a large enough effect in the signal ratio in the repeat runs, not every such curve was filed as active; the % refers to the signal ratio; also: potency is read from the fitted curve at half-maximal effect)
How it was run: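 Stimulus R5020 at 1 nM final; cells HEK293T PR-UAS-bla; medium with 2% charcoal-stripped FBS; compound exposure 16 hr at 37C, 5% CO2; detection by FRET beta-lactamase substrate, 2 hr, room temperature.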

[10] = qHTS assay to identify small molecule antagonists of the progesterone receptor (PR) signaling pathway - cell viability counter screen (AID 1346798); also: series mostly up to about 92 µM; nearly all actives have a fitted effect of over 50% in size
How it was run: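 In the same plates used for the beta-lactamase readout, cell viability of compound- and R5020-treated PR-UAS-bla HEK293T cells (16 hr, 37C) was assessed by CellTiter-Glo luminescence.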

[11] = qHTS assay to identify small molecule agonists of the progesterone receptor (PR) signaling pathway - cell viability counter screen (AID 1346799; calls by dose curve; also: nearly all actives have a fitted effect of over 45% in size)
How it was run: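 Multiplexed viability read: CellTiter-Glo luminescence, 30 min RT, following LiveBLAzer FRET measurement on PR-UAS-bla HEK293T cells exposed to compounds 16 hr.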

[12] = qHTS assay to identify small molecule antagonists of the TGF-beta/Smad signaling pathway - cell viability counter screen (AID 1346824); also: nearly all actives have a fitted effect of over 50% in size
How it was run: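 SBE-bla HEK 293T cells were plated overnight at 37 C, then given compounds in DMSO plus TGF-beta1 (added as 0.25 ng/mL solution) for 5 hr. After the bla read, CellTiter-Glo was added to the same wells and luminescence read after 30 min at room temperature.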

[13] = qHTS assay to identify small molecule agonists of the TGF-beta/Smad signaling pathway - cell viability counter screen (AID 1346829); also: top concentration of the series differs between compounds; nearly all actives have a fitted effect of over 45% in size
How it was run: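 Compound-treated SBE-bla HEK 293T cells (5 hr, 37 C) were assessed for viability with CellTiter-Glo in parallel with the reporter read.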

[14] = qHTS assay to identify small molecule agonists of the TGF-beta/Smad signaling pathway (AID 1346859; active = well fitted activation curve with a large enough effect in the signal ratio in the repeat runs, not every such curve was filed as active; the % refers to the signal ratio; also: series mostly up to about 77 µM)
How it was run: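 Screening used HEK 293T SBE-bla cells at 4,000/well. Test agents: 5 hr, 37 C. Detection: FRET substrate, 2 hr RT, then excitation 405 nm with emissions at 460 and 530 nm.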

[15] = target: Thyrotropin-releasing hormone receptor (Homo sapiens) (UniProt P34981); experiment: qHTS assay to identify small molecule antagonists of the thyrotropin-releasing hormone receptor (TRHR) signaling pathway (AID 1346877; active = well fitted inhibition curve with a large enough effect in the repeat runs, not every such curve was filed as active; also: series mostly up to about 51 µM)
Thyrotropin-releasing hormone receptor (Homo sapiens), sequence (P34981 whole entry, looked up): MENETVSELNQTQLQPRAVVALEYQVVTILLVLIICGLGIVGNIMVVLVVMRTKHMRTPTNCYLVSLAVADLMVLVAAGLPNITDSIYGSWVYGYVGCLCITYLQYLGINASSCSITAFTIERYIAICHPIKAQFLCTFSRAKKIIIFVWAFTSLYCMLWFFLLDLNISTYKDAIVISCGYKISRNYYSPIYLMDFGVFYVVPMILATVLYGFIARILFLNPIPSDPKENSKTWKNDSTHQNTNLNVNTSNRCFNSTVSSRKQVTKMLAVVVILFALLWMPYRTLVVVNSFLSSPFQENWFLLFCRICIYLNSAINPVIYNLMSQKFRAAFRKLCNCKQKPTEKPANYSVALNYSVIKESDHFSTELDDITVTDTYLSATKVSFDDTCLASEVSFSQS
How it was run: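 Screening used HEK293 cells engineered with TRHR, with a brief 5 min room-temperature compound exposure preceding addition of TRH to 1 nM. The read-out was kinetic calcium-dye fluorescence, concentration-response from 15 doses in triplicate.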

[16] = target: Thyrotropin-releasing hormone receptor (Homo sapiens) (UniProt P34981); experiment: qHTS assay to identify small molecule agonists of the thyrotropin-releasing hormone receptor (TRHR) signaling pathway (AID 1346891; calls by dose curve; also: series mostly up to about 58 µM)
How it was run: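 Readout was intracellular calcium fluorescence in TRHR-Hek293 cells. Cells were incubated 18 h, dye-loaded 2 h at 37 °C, and treated with compound in agonist mode.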

[17] = Human pregnane X receptor (PXR) small molecule agonists, qHTS cell viability counter screen (AID 1346977); also: nearly all actives have a fitted effect of over 50% in size
How it was run: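 In each well, the PXR reporter HepG2 line was checked for viability: CellTiter-Fluor reagent added 23hr post-dosing, fluorescence read after 1hr incubation at 37C.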

[18] = qHTS assay to identify small molecule agonists of the estrogen receptor beta (ER-beta) signaling pathway - cell viability counter screen (AID 1259380); also: nearly all actives have a fitted effect of over 30% in size; also: potency is read from the fitted curve at half-maximal effect
How it was run: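 Cells used were ER-beta-UAS-bla HEK293T in medium with 2% charcoal-stripped FBS. They were treated for 16 hr at 37C. Viability came from CellTiter-Glo luminescence.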

[19] = target: Thyrotropin receptor (Homo sapiens) (UniProt P16473); experiment: qHTS assay to identify small molecule antagonists of the thyroid stimulating hormone receptor (TSHR) signaling pathway (AID 1259385; calls by dose curve; also: nearly all actives have a fitted effect of over 20% in size)
Thyrotropin receptor (Homo sapiens), sequence (P16473 whole entry, looked up): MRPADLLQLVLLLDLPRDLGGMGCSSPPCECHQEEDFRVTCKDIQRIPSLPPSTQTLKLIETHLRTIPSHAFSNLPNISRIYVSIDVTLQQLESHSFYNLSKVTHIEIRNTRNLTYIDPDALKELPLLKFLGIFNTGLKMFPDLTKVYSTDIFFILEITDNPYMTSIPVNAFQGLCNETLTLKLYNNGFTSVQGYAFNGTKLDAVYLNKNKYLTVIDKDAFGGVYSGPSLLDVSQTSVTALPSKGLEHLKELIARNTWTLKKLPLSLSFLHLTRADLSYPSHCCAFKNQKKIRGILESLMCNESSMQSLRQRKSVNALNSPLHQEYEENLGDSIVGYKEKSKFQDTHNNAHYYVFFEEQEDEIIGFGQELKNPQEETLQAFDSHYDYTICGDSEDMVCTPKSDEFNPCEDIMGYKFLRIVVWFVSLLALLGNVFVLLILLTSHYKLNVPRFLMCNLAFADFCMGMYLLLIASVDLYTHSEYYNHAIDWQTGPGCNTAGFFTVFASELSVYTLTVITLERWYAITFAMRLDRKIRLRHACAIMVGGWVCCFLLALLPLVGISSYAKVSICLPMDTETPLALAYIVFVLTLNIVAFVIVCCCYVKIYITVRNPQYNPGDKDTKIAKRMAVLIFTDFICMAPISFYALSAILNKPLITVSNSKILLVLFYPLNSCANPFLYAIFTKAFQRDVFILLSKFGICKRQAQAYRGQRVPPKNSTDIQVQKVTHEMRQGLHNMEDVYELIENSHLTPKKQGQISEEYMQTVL
How it was run: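 TSHR-HEK293 cells were plated and held 18 h at 37C/5% CO2, then given compound plus Ro20-1724 and stimulated with TSH at 1.5 ng/mL final. After 30 min at room temperature, cAMP was detected with cAMP-d2/anti-cAMP-cryptate (1 h) by fluorescence.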

Compound: CCCCOCCOC(=O)c1ccccc1C(=O)OCCOCCCC
- outcome [1]: inactive
- Potency [2]: inactive
- Potency [3]: inactive
- Potency [4]: inactive
- Potency [5]: inactive
- Potency [6]: inactive
- Potency [7]: inactive
- Potency [8]: inactive
- Potency [9]: 53.3 µM (active)
- Potency [10]: inactive
- Potency [11]: inactive
- Potency [12]: inactive
- Potency [13]: inactive
- outcome [14]: inactive
- Potency [15]: inactive
- Potency [16]: inactive
- Potency [17]: inactive

Compound: CCC(C)(C)C(=O)O[C@H]1C[C@@H](C)C=C2C=C[C@H](C)[C@H](CC[C@@H]3C[C@@H](O)CC(=O)O3)[C@H]21
- outcome [1]: inactive
- Potency [3]: inactive
- Potency [18]: 27.3 µM (active) and 13.3 µM (active)
- Potency [4]: 11.9 µM (active)
- Potency [5]: inactive
- Potency [6]: inactive
- Potency [19]: inactive
- Potency [7]: inactive
- Potency [8]: inactive
- Potency [10]: inactive
- Potency [12]: inactive
- outcome [14]: inactive
- Potency [15]: inactive
- Potency [16]: inactive

Compound: CCCCCCCCCCCCCCCCCl
- activation [1]: 1.06% [at 19 µM]
- activity, negative = inhibition [2]: 9.46% [at 19 µM]
- activity change, negative = cytotoxicity [3]: 1.7% [at 19 µM]
- activity change, negative = cytotoxicity [4]: 3.31% [at 19 µM]
- activation [5]: -0.0791% [at 19 µM]
- cAMP activity change [6]: 0.656% [at 18.9 µM, hits give high values]
- activity change, negative = inhibition [19]: -1.34% [at 19 µM]
- activity change, negative = cytotoxicity [7]: -1.56% [at 19 µM]
- Potency [8]: 3.84 µM (active)
- activity change, negative = inhibition [9]: 4.71% [at 18.9 µM]
- viability change, negative = cytotoxic [12]: 1.48% [at 15.8 µM]
- activity change, negative = cytotoxicity [13]: 1.73% [at 15.8 µM]
- activation [14]: 0.675% [at 15.8 µM]
- activity, negative = inhibition [15]: 3.5% [at 10.5 µM]
- activation [16]: -0.271% [at 11.8 µM]
- activity change, negative = cytotoxicity [17]: 0.261% [at 19 µM]

Compound: COC(=O)/C=C/c1ccccc1
- outcome [1]: inactive
- Potency [2]: inactive
- Potency [3]: inactive
- Potency [4]: inactive
- Potency [5]: inactive
- Potency [19]: inactive
- Potency [7]: inactive
- Potency [8]: inactive
- Potency [9]: inactive
- Potency [10]: inactive
- Potency [11]: inactive
- Potency [12]: inactive
- Potency [13]: inactive
- outcome [14]: inactive
- Potency [15]: inactive
- Potency [16]: inactive
- Potency [17]: inactive

Compound: CCn1c2ccccc2c2cc(N)ccc21
- outcome [1]: inactive
- Potency [2]: inactive
- Potency [18]: 17.1 µM (active) and 15.4 µM (active)
- Potency [4]: inactive
- Potency [5]: inactive
- Potency [6]: inactive
- Potency [19]: inactive
- Potency [7]: inactive
- Potency [8]: inactive
- Potency [9]: 34.4 µM (active)
- Potency [10]: inactive
- Potency [11]: inactive
- Potency [12]: inactive
- Potency [13]: inactive
- outcome [14]: inactive
- Potency [15]: inactive
- Potency [16]: inactive
- Potency [17]: inactive

Compound: CC(N)=O
- outcome [1]: inactive
- Potency [3]: inactive
- Potency [18]: inactive
- Potency [4]: inactive
- Potency [6]: inactive
- Potency [19]: inactive
- Potency [7]: inactive
- Potency [8]: inactive
- Potency [9]: inactive
- Potency [10]: inactive
- Potency [12]: inactive
- outcome [14]: inactive
- Potency [15]: inactive
- Potency [16]: inactive
- Potency [17]: inactive

Compound: CC(=O)N[C@@H](CS)C(=O)O
- outcome [1]: inactive
- Potency [2]: inactive
- Potency [3]: inactive
- Potency [4]: inactive
- Potency [5]: inactive
- Potency [6]: inactive
- Potency [19]: inactive
- Potency [7]: inactive
- Potency [8]: inactive
- Potency [9]: inactive
- Potency [10]: inactive
- Potency [11]: inactive
- Potency [12]: inactive
- Potency [13]: inactive
- outcome [14]: inactive
- Potency [17]: inactive
